# Pf Dd2 growth – Plasmodium falciparum Dd2 growth inhibition | P. falciparum Dd2 growth, SYBR Green, 72 h | Potency, µM (titrated, usually from 28.9 µM), inactives show at the top dose activity, negative = inhibition, hits mostly inhibitors | hit rate 4.3% among 120,000 | AID 1347417; active = well fitted inhibition curve with a large enough effect;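 also: plate controls were DMSO vehicle for no effect and reference drug for full effect; nearly all actives have a fitted effect of over 65% in size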
#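 Readout: SYBR Green fluorescence, 485 nm excitation, 535 nm emission, after ~16 h lysis at 37C. Before that, Dd2-infected red cells (2.5% hematocrit) grew 72 h with compound, 29 uM top final concentration.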
# * = called active by the depositor; i = inactive; [ ] = remark or other dose. The entries come from a sample that favours hits as a whole. Potency is read from the fitted curve at half-maximal effect.
SMILES,Pf Dd2 growth
CCC1=Nc2cc(C(=O)NCCC(C)C)ccc2Sc2ccc(Br)cc21,13µM*
Cc1occc1C(=O)N1C[C@@H](COc2ccccc2)[C@H](C(N)=O)C1,0%
CCCN1C(=O)CN(C2CCCCC2)C(=O)C1c1ccc(OC)c(OC)c1 (stereo not given),39%
COc1ccc(-c2noc(-c3nc(Cc4cccc(F)c4)no3)n2)cc1OC,i
COCC(=O)N[C@H]1CC[C@]2(C)CC[C@@H]3[C@H](OC(=O)[C@H]3C)[C@H]2[C@@H]1C,-7%[44.1 µM]
Cc1ccc(C(=O)N2CCC(Oc3ccc(C(=O)N(C)C)cn3)CC2)cc1F,29%
Cc1ccc2c(n1)N(C)[C@H](CO)CCN(Cc1cn(C)c3ccccc13)C2,11µM*
O=C1c2cnc(-c3cccc(CO)c3)nc2OCCN1c1cccc(C(F)(F)F)c1,14µM*
COc1ccc(CN2C(=O)c3oc4ccccc4c(=O)c3C2c2ccc(O)cc2)cc1 (stereo not given),-28%
CN(C)C[C@H]1C[C@@H](CO)CN(C(=O)c2cc(-c3ccccc3F)n[nH]2)C1,12%
Cc1ccc2nc(-c3ccco3)c(Nc3ccc4c(c3)OCCO4)n2c1,-5%
Cc1noc(C)c1S(=O)(=O)N1CC(N(CC(C)C)C2CCOCC2)C1,-25%
CCN1C(=O)c2ccccc2Sc2ccc(NC(=O)c3ccc(Cl)cc3)cc21,i
CCC1(C(=O)Nc2cccc(OC)c2)CCCCC(=O)N1 (stereo not given),14%
COc1ccccc1C(=O)N1CCN(C(=O)c2nnn3c2COC(c2ccc(C)cc2)C3)CC1 (stereo not given),i
CC(C)CC(=O)NC1CCN(c2cn[nH]c(=O)c2)CC1,-11%
CC(C)(C)C(=O)Nc1cnc(-c2cccnc2)nc1,i
CC(C)NC(=O)N(C1CC1)C1CCOC2(CCN(C(=O)Cc3cccc(F)c3)CC2)C1 (stereo not given),1%
N#Cc1ccc(O[C@@H]2CCOC[C@H]2NC(=O)NCc2ccco2)cc1,-11%
C=CCn1cc2c3c(cccc31)[C@H](CC(C)C)N[C@H](C(=O)NCc1ccc(OC)cc1)C2,i
O[C@@H]1C[C@@H](c2nc(-c3cccnc3)no2)N(CC2CC2)C1,-7%[44.1 µM]
O=C1[C@@H]2C[C@@H](CN2Cc2ccc3c(c2)OCO3)Oc2ccccc2N1CC1CC1,13µM*
CO[C@H]1[C@H](NC(=O)c2cc(C)nn2C)c2ccccc2C12CCNCC2,-3%
Cn1nc(C(=O)N2CCCN(c3cc(-c4ccccc4)[nH]n3)CC2)c2ccccc21,i
CC1=C[C@@H](CNC(=O)C2CC2)[C@H](C(C)C)C[C@H]1Cc1nnc(-c2ccccc2F)o1,16µM*
SMILES,Pf Dd2 growth
C#CCN(Cc1ccco1)Cc1nc(-c2ccc(C(F)(F)F)cc2)oc1C,0%
Cn1nc(C(=O)N2CCCC(CN3CCCC3)CC2)c2ccccc21 (stereo not given),3.2µM*
Cc1cccc(-n2nc(-c3c(C)nc4scc(CC(=O)N5CCCC5)n4c3=O)cc2C)c1,-5%
CN(C)C[C@@H]1CN(S(C)(=O)=O)C[C@H]1NC(=O)CN1CCOCC1,56%
O=C1CCN(S(=O)(=O)c2ccc3c(c2)CCC3)CCCC(c2nc(-c3cccnc3)no2)CCN1 (stereo not given),-9%
CN1[C@@H](CCC(=O)N2CCC(O)CC2)CNC(=O)[C@@H]2[C@H]1CCN2Cc1ccc(S(C)(=O)=O)cc1,37%
CN(c1cc(=O)c2ccnc(-c3cccc(CO)c3)c2o1)C1CCOCC1,i
COC(=O)C1=C(C)N=C2SC=C(CC(=O)Nc3cc(C)cc(C)c3)N2C1c1ccccc1OC (stereo not given),7.1µM*
COc1ccc(C2C=C(c3ccccc3)Nc3nc(NC(=O)/C=C/c4ccc(F)cc4)nn32)cc1 (stereo not given),13µM*
COCC(=O)NC[C@H]1CCN(S(C)(=O)=O)C[C@H]1N(C)C,12%
Fc1ccc2nc([C@H]3CCN(Cc4ncc[nH]4)C3)[nH]c2c1,i
COC(=O)C(C)Sc1ncnc2c1c(-c1ccccc1)cn2-c1ccc(F)cc1 (stereo not given),5.6µM*
CCOc1ccc(-c2cc3c(=O)n(CCNC(=O)Cc4cccc(F)c4)ccn3n2)cc1,i
O=[S+]([O-])(c1cccs1)N1CC(Oc2ccc3c(c2)OCO3)C1,-9%
OCC1(CC2CC2)CCCN(Cc2cccc(OCc3ccccn3)c2)C1 (stereo not given),5.6µM*
COc1cncc([C@@H](NC(=O)CCc2scnc2C)C2CC(O)C2)c1 (stereo not given in full),-24%
O=C(NCC1CC1)C1c2ccccc2CC(=O)N1Cc1ccccc1 (stereo not given),-6%
CN(Cc1cccc(C(F)(F)F)c1)C(=O)c1ccccc1,i
O=C(NCC1CCOCC1)C1c2ccccc2C(=O)N(Cc2ccccc2)C12CCCC2 (stereo not given),-23%
COCCN(Cc1ccccn1)Cc1cc(=O)c2cc(C)cc(C)c2[nH]1,-18%
COc1ccc(CNC[C@H]2O[C@H](Cc3cc(CN4CCOCC4)on3)CC[C@@H]2O)cc1,7%[44.1 µM]
Cc1ccccc1-c1nc2cnccn2c1NCCC(=O)N1CCCCC1,i
Cc1ccc(C(=O)NC2CC(C)(C)Cc3nc(N4CCOCC4)ncc32)cn1 (stereo not given),-4%
